Screening results (PubChem)
ABHD5-PLIN5 inh – ABHD5-PLIN5 interaction inhibitors, primary screen, cell lysate, split luciferase complementation, luminescence | AID 602281, 2012 | Split G. princeps luciferase complementation, 4 h | inhibition, % at 4 µM | hit rate 0.78% among 360,000;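 active means inhibition above the mean inhibition across every tested compound plus 3 SD, cut at about 22% in these data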;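 further: 0% = DMSO only wells and the 100% control is not disclosed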
TLR9-MyD88 block – inhibitors of TLR9-MyD88 association in cells, primary screen, cell-based, CHO, BLA complementation, fluorescence; inhibition, % at 4.98 µM; CCF4 FRET ratio; hit rate 0.21% among 340,000; Toll-like receptor 9 (Homo sapiens) + Myeloid differentiation primary response protein …; AID 504734, 2011;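 active means inhibition above the mean over all tested compounds plus 3 SD, cut at about 21% in these data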;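 further: 0% = DMSO only wells and 100% = clavulanate BLA inhibitor control wells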
PRMT1 inh – PRMT1 methyltransferase inhibitors, primary screen, biochemical, fluorescence polarization; hit rate 1.3% among 370,000; inhibition, % at 2.79 µM; recombinant PRMT1, activity-based probe fluorescence polarization; Protein arginine N-methyltransferase 1 (Homo sapiens), Q99873;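 active means inhibition above about 21% made by adding two undisclosed values, limit read from the data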
NOD2 RIPK2 PPI – NOD2-RIPK2 binding disruptors in cells, primary screen, fluorescence, CHO cells, BLA complementation; Receptor-interacting serine/threonine-protein kinase 2 (Homo sapiens), O43353; CCF4 ratio; inhibition, % at 4.98 µM; hit rate 0.38% among 360,000; AID 624267, 2012; in the data active means inhibition above about 21%;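 further: 0% = vehicle only and 100% = reference blocker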
TLR4 MyD88 comp – inhibitors of TLR4-MyD88 association in cells, primary screen, cell-based, HeLa CL3-4, BLA complementation, FRET ratio; Toll-like receptor 4 (Homo sapiens) + Myeloid differentiation primary response protein …; HeLa CL3-4 TLR4/MyD88 BLA complementation; inhibition, % at 8.4 µM; hit rate 0.18% among 200,000; AID 861, 2007; in the data active means inhibition above about 25%;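 further: 0% = vehicle and 100% = reference inhibitor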
Exocytosis inh – LAMP-1 surface exposure blockers, TALL-104 cells – cell-based, flow cytometry, MLPCN library, primary screen; hit rate 0.66% among 360,000; AID 651702, 2012; TALL-104 LAMP-1 surface exposure; cells stimulated with thapsigargin and PMA; inhibition, % at 10 µM;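 active means inhibition above about 55%, limit read from the data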
NOD2 RIPK2 conf – NOD2-RIPK2 binding disruptors, retest, confirmation, fluorescence, CHO cells, BLA complementation, triplicate; shares compounds with NOD2 RIPK2 PPI; CCF4 FRET; inhibition, % at 4.98 µM; hit rate 70% among 1,200;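 active means mean inhibition across replicates above a set limit taken from the earlier primary screen, cut at about 21% in these data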;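 further: 0% = DMSO-only wells and the high end = clavulanate BLA-blocked wells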
NOD2 BLA counter – counter-screen for NOD2-RIPK2 interaction inhibitors: BLA reporter; hit rate 57% among 1,200; shares compounds with NOD2 RIPK2 PPI; AID 624371; CHO BLA reporter, CCF4 FRET ratio, counterscreen; inhibition, % at 4.98 µM;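 active means mean inhibition above the low-control mean inhibition plus three low-control SD, cut at about 11% in these data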;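 further: 0% = DMSO only wells and 100% = clavulanate high control wells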
* = called active by the depositor; x = no result given. Shown are actives, neighbours in structure and some others; about 2.6% of the full set was active somewhere.

SMILES	ABHD5-PLIN5 inh	TLR9-MyD88 block	PRMT1 inh	NOD2 RIPK2 PPI	TLR4 MyD88 comp	Exocytosis inh	NOD2 RIPK2 conf	NOD2 BLA counter
C=C1CC(Cn2cc(Br)c(=O)[nH]c2=O)(c2ccc(-c3ccccc3)cc2)OC1=O (stereo not given)	54*	9	16	79*	x	32	71*	8
CCN=C1NC(c2ccccc2)C(C(=O)OC)=C(C)N1Cc1ccc(C(F)(F)F)cc1 (stereo not given)	x	x	-1	x	x	x	x	x
FC(F)(F)c1cnc2c(c1)Nc1ccccc1S2	-8	10	-1	22*	-2	0	9	5
N#Cc1ccc(C(C(=O)NC2CCCCC2)n2c(=O)c(-c3cc4ccccc4[nH]3)nc3ccccc32)cc1 (stereo not given)	-7	x	2	54*	x	3	50*	71*
Cc1cc(C)nc(SC2CC(=O)N(c3ccc(Br)cc3)C2=O)n1 (stereo not given)	-6	-8	4	0	x	11	x	x
COc1ccc(N2CCN(CC(=O)Nc3ccc(C)cc3Br)CC2)cc1	4	-8	-3	26*	x	12	-7	-7
COc1ccc(C(C(=O)NC2CCCCC2)n2c(=O)c(-c3cc4ccccc4[nH]3)nc3ccccc32)cc1 (stereo not given)	-3	x	-6	44*	x	-7	41*	65*
CCOc1ccc(S(=O)(=O)Nc2ccc(C(=O)NCC(c3ccco3)N(C)C)cc2)cc1 (stereo not given)	0	-2	7	25*	x	-2	5	0
O=C(Nc1ccc2ccccc2c1)C(C1CC1)n1c(=O)c(-c2cc3ccccc3[nH]2)nc2ccccc21 (stereo not given)	-10	x	-2	45*	x	9	41*	66*
CCOC(=O)CSc1nc2sc(C)c(C)c2c(=O)[nH]1	9	-9	-1	-3	-1	5	x	x
COC(=O)[C@]12C[C@H](CC(=O)NCc3ccc(OC)c(OC)c3)C(=O)N(CCc3ccc(OC)c(OC)c3)C1=C[C@H](C1CCCC1)O[C@@H]2C	x	x	-3	x	x	x	x	x
CC(C)CC(C(=O)OCC(=O)Nc1cccc(Cl)c1)N1C(=O)C2CC=CCC2C1=O (stereo not given)	-3	0	0	22*	7	21	-2	-3
C[C@@H]1CN([C@@H](C)CO)C(=O)CCCn2nncc2CO[C@H]1CN(C)C(=O)Nc1ccc(-c2cccs2)cc1	-5	-1	-3	4	x	0	x	x
CCOC(=O)C1=C(C)Nc2sc(C(=O)c3ccc(C)cc3)c(N)c2C1c1ccc(C(=O)OC)cc1 (stereo not given)	0	18	6	42*	14	-4	9	17*
COC(=O)c1ccc(NC(=O)CN2CCN(S(=O)(=O)c3ccc(Br)cc3)CC2)cc1	5	3	4	0	x	10	x	x
COc1cccc(NC2=C(C#N)C(=O)NC(c3cccc(OC)c3O)S2)c1 (stereo not given)	-12	6	3	-7	x	11	x	x
O=C(OCC(=O)N1CCN(c2ccccc2)CC1)c1cc(F)c(F)cc1Cl	-10	-7	-3	21*	x	-1	-14	-4
COc1ccccc1N1C(=O)C2C(C(=O)c3ccccc3)=NN(c3ccc(C)cc3)C2C1=O (stereo not given)	-1	x	3	27*	x	7	67*	67*
O=C(NC1CCCCC1)C(c1ccccc1)n1c(=O)c(-c2cc3ccccc3[nH]2)nc2ccccc21 (stereo not given)	-1	x	1	44*	x	1	40*	66*
